What follows are sequences tested on PPARg:RXRa 90nM:30nM, anti-RXR (NR concentration 90 nM, RXRa partner concentration 30 nM) (assay: PBM binding z-score (relative to random genomic background probes); higher = stronger binding; sequences stand for … in GC…GCGATTGACAGCGTAGAATGAAGG).
How it was run: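 Binding z-scores were set against random background probes. The data came from custom Agilent 4×180K protein-binding microarrays carrying double-stranded probes with 34-nt variable regions, incubated 1 h with ligand-free nuclear receptor dimers. Partner-specific antibodies detected binding, and scanned fluorescence was regression-normalized.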
With TCGACTAGGTTACGGGGGCATTCAGGGATGAAGA the PBM binding z-score was 5.76. CTATGTAGGTTAAGGGGGACATTCAGTTTGAAAG was tested, and the PBM binding z-score was 9.61. CCGAGTAGGTTAGGAGGGGGCATTCAGTGCGAAT was tested, and the PBM binding z-score was 2.24. Sequence CTGTGTAGGTTAAGGGGGTCATTCAGTTTGAAAG has a PBM binding z-score of 5.78. CTATGTAGGTTAAGGGGGTCACTCAGTTTGAAAG gave a PBM binding z-score of 8.19. TCGAGTAGGTTAAGGGGGCATTCAGGGATGAAGA showed a PBM binding z-score of 5.72. For TCGAGTTGGTTACGGGGGCATTCAGGGATGAAGA, the PBM binding z-score was 2.63. Work on TCGAGTAGTTTACGGGGGCATTCAGGGATGAAGA yielded a PBM binding z-score of 2.91. Sequence TCGAGTAGGTTACGGGGGCATGCAGGGATGAAGA has a PBM binding z-score of 4.99. In the case of CCGAGTAGGGTACGAGGGGGCATTCAGTGCGAAT, the PBM binding z-score is reported as 1.17. CCGAGTAGGTTACGAGGGGGAATTCAGTGCGAAT was tested, and the PBM binding z-score was 1.37. Sequence CCGAGTAGGTTACAAGGGGGCATTCAGTGCGAAT has a PBM binding z-score of 2.98. For CTATGTAGGTTAAGGGGATCATTCAGTTTGAAAG, the PBM binding z-score was 4.86. For TCGAGTAGGTTACGGGCGCATTCAGGGATGAAGA, the PBM binding z-score was 1.36. In the case of TCGAGTAGGTTACGGGGGCATTTAGGGATGAAGA, the PBM binding z-score is reported as 4.66. CTATGTAGGTTTAGGGGGTCATTCAGTTTGAAAG was tested, and the PBM binding z-score was 4.77. For TCGAGTAGGTTACGGGGGCATTCCGGGATGAAGA, the PBM binding z-score was 4.91. Sequence TCGAGTAGGTTACCGGGGCATTCAGGGATGAAGA has a PBM binding z-score of 2. TCGAGTAGGTGACGGGGGCATTCAGGGATGAAGA gave a PBM binding z-score of 4.67. Work on CCGAGTAGGTTACGAGGTGGCATTCAGTGCGAAT yielded a PBM binding z-score of 1.16. CTATGTAGGGTAAGGGGGTCATTCAGTTTGAAAG gave a PBM binding z-score of 7.42. Sequence CTATGTAGGTTCAGGGGGTCATTCAGTTTGAAAG has a PBM binding z-score of 5.1. CCGAGTAGTTTACGAGGGGGCATTCAGTGCGAAT was tested, and the PBM binding z-score was 1.59. In the case of CCGAGTAGGTTACGAGGGTGCATTCAGTGCGAAT, the PBM binding z-score is reported as 1.13. TCGAGTAGGTTACGGGGGCATTCAAGGATGAAGA showed a PBM binding z-score of 4.94. CTATGTACGTTAAGGGGGTCATTCAGTTTGAAAG was tested, and the PBM binding z-score was 4.57. Work on TCGAGTAGGTTACGGGGGCTTTCAGGGATGAAGA yielded a PBM binding z-score of 3.12. For CCGAGTAGGTTACGAGGGGGCATTCTGTGCGAAT, the PBM binding z-score was 2.35. With TCGCGTAGGTTACGGGGGCATTCAGGGATGAAGA the PBM binding z-score was 3.93. Work on TCGAGTAGGTTACGGGGGCATTCATGGATGAAGA yielded a PBM binding z-score of 4.94. For CTATGTAGGTTAAGGGGGTCATTCACTTTGAAAG, the PBM binding z-score was 8.28. CCGAGTATGTTACGAGGGGGCATTCAGTGCGAAT was tested, and the PBM binding z-score was 1.29. CTATGTAGGTTAAGGGCGTCATTCAGTTTGAAAG was tested, and the PBM binding z-score was 5.17. CCGAGTAGGTTACGAGGGGGCAGTCAGTGCGAAT gave a PBM binding z-score of 2.04. CTATGTCGGTTAAGGGGGTCATTCAGTTTGAAAG was tested, and the PBM binding z-score was 5.7. With TCGAGTAGGTTAGGGGGGCATTCAGGGATGAAGA the PBM binding z-score was 5.01. CTTTGTAGGTTAAGGGGGTCATTCAGTTTGAAAG gave a PBM binding z-score of 7.23. TCGAGTAGGTTACGAGGGCATTCAGGGATGAAGA gave a PBM binding z-score of 2.6. TCGAGTAGGTTACGGAGGCATTCAGGGATGAAGA showed a PBM binding z-score of 1.75.
